# In PubChem BioAssay:
# A number with no mark means an inactive call. The list shows a part of the results. The source made the active and inactive calls. Cut-off read from the data, not from the text of the source, unless noted: active = inhibition above about 11%; inactive = the rest.
# Key:
# [1] = target: Platelet-activating factor acetylhydrolase IB subunit alpha1 (Homo sapiens) (UniProt Q15102); experiment: PAFAH1B3 enzyme inhibitors, confirmation, biochemical, fluorescence polarization, human (AID 493032;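 active = average inhibition over triplicate runs above the hit cutoff set in the earlier primary screen, cut at about 25% in these data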;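 note: 0% = enzyme with DMSO and 100% = wells lacking PAFAH1B3 protein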); settings: recombinant PAFAH1B3, FP-Rh activity-based probe, at 3.39 µM, active compounds read high
# Chain of Platelet-activating factor acetylhydrolase IB subunit alpha1 (Homo sapiens) (Q15102 whole entry, looked up): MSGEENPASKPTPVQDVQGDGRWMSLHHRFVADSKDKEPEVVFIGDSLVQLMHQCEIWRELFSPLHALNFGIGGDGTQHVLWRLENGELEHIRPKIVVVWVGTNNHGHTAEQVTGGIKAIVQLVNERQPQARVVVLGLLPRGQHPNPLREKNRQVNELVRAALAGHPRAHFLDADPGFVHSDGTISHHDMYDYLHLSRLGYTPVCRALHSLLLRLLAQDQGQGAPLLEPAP
# [2] = growth loss of phage-infected E. coli expressing H. pylori AddAB, confirmation, AddAB inhibitor project, absorbance, E. coli V3065, T4 phage, triplicate (AID 488942;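 active = mean inhibition above a set limit taken from the earlier primary screen, cut at about 13% in these data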;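 note: higher means less bacterial growth since AddAB block lets phage replicate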); settings: OD, at 11.9 µM, active compounds read high, T4 phage with gene 2 nonsense mutations
# [3] = growth loss of RecBCD+ E. coli with mutant T4 phage, counter-screen for AddAB inhibitor project, absorbance, V66 E. coli (AID 488955;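 active = mean inhibition above the mean of solvent-only control wells plus 3 SD, cut at about 4% in these data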;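 note: optical density read after an 18 h incubation at 37 °C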); settings: OD growth, at 11.9 µM, active compounds read high
# [4] = bacterial viability inhibition counter-screen, confirmation, counter-screen for AddAB inhibitor project, absorbance (AID 488956; in the data active = inhibition above about 25%); settings: absorbance (AddAB counterscreen), at 11.9 µM, active compounds read high
# [5] = target: Serine protease HTRA1 (Homo sapiens) (UniProt Q92743); experiment: HTRA1 protease inhibitors, retest, confirmation, biochemical, fluorescence polarization (AID 540248;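 active = mean inhibition over three repeats above a set limit taken from the earlier primary screen, cut at about 37% in these data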;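 note: 0% = HTRA1 with DMSO and 100% = wells lacking HTRA1; inhibitors block probe binding so polarization drops and inhibition rises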); settings: recombinant HTRA1, FP-rhodamine activity-based probe, at 5.96 µM, active compounds read high
# [6] = growth loss of phage-infected RecBCD+ E. coli, confirmation, RecBCD inhibitor project, absorbance, E. coli V66, T4 gene 2 phage (AID 651982;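 active = mean inhibition over triplicates exceeding the hit threshold derived in the original primary screen, cut at about 11% in these data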); settings: E. coli V66 + T4 2- phage, growth OD; at 11.9 µM; active compounds read high
# [7] = E. coli viability inhibition, counter-screen for RecBCD inhibitor project, absorbance, high throughput (AID 651983; in the data active = inhibition above about 20%;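 note: E. coli strain V66 grown with compound alone and no phage infection; 0% = bacteria with DMSO vehicle only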); settings: absorbance (OD) growth, at 11.9 µM, active compounds read high
# [8] = growth loss of phage-infected AddAB-carrying E. coli, confirmation, counter-screen for RecBCD inhibitor project, absorbance, E. coli V3065, T4 phage (AID 651984;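 active = mean inhibition above the solvent-only control wells' mean plus 3 SD, cut at about 22% in these data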;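 note: higher means less bacterial growth from phage killing when AddAB is blocked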); settings: E. coli expressing H. pylori AddAB + T4 phage, OD growth; at 11.9 µM; active compounds read high; gene 2 mutant T4, recBCD-deleted host
# [9] = target: (Lyso)-N-acylphosphatidylethanolamine lipase (Mus musculus) (UniProt Q8VD66); experiment: ABHD4 inhibitors, retest, confirmation, biochemical, fluorescence polarization, mouse (AID 720658;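 active = mean inhibition across replicates above the hit cutoff set in the primary screen, cut at about 30% in these data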;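 note: 0% = wild-type ABHD4 with DMSO and 100% = catalytically dead S159A mutant with DMSO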); settings: purified mABHD4, FP-Rh probe fluorescence polarization; at 8.92 µM; active compounds read high
# Chain of (Lyso)-N-acylphosphatidylethanolamine lipase (Mus musculus) (Q8VD66 whole entry, looked up): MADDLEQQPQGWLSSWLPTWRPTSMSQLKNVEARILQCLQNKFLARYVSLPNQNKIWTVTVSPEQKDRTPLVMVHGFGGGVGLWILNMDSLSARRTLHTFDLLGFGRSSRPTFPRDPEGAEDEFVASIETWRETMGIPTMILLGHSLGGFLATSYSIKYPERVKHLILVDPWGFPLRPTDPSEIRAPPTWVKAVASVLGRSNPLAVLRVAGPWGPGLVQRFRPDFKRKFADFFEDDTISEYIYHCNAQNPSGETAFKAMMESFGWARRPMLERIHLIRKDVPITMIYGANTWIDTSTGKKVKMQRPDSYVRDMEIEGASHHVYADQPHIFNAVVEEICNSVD
# [10] = target: Toll-like receptor 9 (Homo sapiens) (UniProt Q9NR96); experiment: TLR9-MyD88 association inhibitors, retest, confirmation, cell-based, CHO, BLA complementation, fluorescence, triplicate (AID 540250;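 active = mean inhibition across three repeats above about 21% taken from the earlier screen, limit read from the data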;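 note: blue over green emission ratio reports constitutive TLR9 MyD88 association via BLA complementation; 0% = DMSO vehicle wells and 100% = clavulanate BLA inhibitor wells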); settings: CCF4 FRET ratio, at 4.98 µM, active compounds read high
# Chain of Toll-like receptor 9 (Homo sapiens) (Q9NR96 whole entry, looked up): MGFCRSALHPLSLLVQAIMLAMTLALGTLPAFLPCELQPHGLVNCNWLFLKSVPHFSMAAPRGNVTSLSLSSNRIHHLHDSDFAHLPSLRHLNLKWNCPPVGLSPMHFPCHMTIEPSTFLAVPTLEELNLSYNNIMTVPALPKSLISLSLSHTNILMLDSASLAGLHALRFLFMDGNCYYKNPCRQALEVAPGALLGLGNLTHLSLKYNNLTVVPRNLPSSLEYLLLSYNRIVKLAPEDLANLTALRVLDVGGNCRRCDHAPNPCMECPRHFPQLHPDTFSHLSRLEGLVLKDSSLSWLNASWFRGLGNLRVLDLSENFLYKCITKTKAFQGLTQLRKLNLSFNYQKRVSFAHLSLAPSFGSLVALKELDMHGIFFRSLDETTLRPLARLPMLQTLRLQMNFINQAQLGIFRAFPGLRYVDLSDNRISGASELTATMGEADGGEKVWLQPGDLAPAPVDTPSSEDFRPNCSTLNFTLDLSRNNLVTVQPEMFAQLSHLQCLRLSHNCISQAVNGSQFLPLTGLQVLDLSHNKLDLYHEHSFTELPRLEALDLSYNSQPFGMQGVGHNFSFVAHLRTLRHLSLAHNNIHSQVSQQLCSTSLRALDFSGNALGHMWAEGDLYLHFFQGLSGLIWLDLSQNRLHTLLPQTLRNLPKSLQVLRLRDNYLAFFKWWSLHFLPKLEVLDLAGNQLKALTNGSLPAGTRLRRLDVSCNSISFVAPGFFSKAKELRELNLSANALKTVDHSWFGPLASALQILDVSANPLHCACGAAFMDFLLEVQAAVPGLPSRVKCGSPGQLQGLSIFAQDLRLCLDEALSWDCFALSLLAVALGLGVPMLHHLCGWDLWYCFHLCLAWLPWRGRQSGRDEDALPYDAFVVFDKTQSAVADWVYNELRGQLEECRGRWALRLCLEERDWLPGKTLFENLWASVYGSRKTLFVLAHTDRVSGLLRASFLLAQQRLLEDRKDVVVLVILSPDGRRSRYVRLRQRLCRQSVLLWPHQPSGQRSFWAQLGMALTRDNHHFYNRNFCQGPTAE
# [11] = beta-lactamase reporter inhibitors in CHO cells, artefact control for TLR9-MyD88 binding inhibitor project, cell-based, fluorescence (AID 540251;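 active = mean inhibition above a 50% cutoff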;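 note: counterscreen of TLR9-MyD88 hits on CMV-driven BLA in CHO-K1 cells; 0% = DMSO alone and 100% = clavulanate blocking BLA; higher means less blue over green ratio so more BLA blockade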); settings: CHO-BLA cells, CCF4 FRET ratio, at 4.98 µM, active compounds read high
# [12] = CHO cell viability loss – luminescence, single concentration, cytotoxicity control for TLR9-MyD88 binding inhibitor project (AID 588336); settings: TLR9-MyD88 CHO cells cytotoxicity, at 4.98 µM, active compounds read high
# [13] = target: Receptor-interacting serine/threonine-protein kinase 2 (Homo sapiens) (UniProt O43353); experiment: NOD2-RIPK2 binding disruptors, retest, confirmation, fluorescence, CHO cells, BLA complementation, triplicate (AID 624370;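 active = mean inhibition across replicates above a set limit taken from the earlier primary screen, cut at about 21% in these data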;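 note: 0% = DMSO-only wells and the high end = clavulanate BLA-blocked wells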); settings: CCF4 FRET, at 4.98 µM, active compounds read high
# Chain of Receptor-interacting serine/threonine-protein kinase 2 (Homo sapiens) (O43353 whole entry, looked up): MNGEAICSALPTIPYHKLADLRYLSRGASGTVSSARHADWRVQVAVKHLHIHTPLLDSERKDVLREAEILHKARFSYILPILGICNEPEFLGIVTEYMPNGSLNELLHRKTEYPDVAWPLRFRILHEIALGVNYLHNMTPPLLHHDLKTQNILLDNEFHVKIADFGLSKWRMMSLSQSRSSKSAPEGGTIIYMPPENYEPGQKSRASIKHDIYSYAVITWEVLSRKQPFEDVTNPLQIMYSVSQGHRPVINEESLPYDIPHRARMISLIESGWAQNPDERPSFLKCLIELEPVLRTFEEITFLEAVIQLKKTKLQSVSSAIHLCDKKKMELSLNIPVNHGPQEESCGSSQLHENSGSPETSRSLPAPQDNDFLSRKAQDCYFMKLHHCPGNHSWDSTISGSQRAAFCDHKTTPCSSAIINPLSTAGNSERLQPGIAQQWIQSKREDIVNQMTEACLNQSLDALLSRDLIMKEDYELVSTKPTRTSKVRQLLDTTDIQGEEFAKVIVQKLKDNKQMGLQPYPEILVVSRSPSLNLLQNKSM
# [14] = beta-lactamase reporter inhibitors in CHO cells, confirmation, artefact control for NOD2-RIPK2 interaction inhibitor project, cell-based, CHO-K1 CMV-bla, CCF4 FRET, fluorescence (AID 624371;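 active = mean inhibition above the low-control mean inhibition plus three low-control SD, cut at about 11% in these data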;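 note: 0% = DMSO only wells and 100% = clavulanate high control wells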); settings: CCF4 FRET ratio, counterscreen, at 4.98 µM, active compounds read high
# [15] = system: transactivating tegument protein VP16 (Human herpesvirus 1); experiment: VP16 transactivation reporter inhibitors, counter-screen for SRC2 inhibitor project, cell-based, luminescence, single concentration (AID 652007; in the data active = inhibition above about 36%); settings: cell-based VP16 transactivation luciferase reporter, at 8.9 µM, active compounds read high
# [16] = target: Nuclear receptor coactivator 2 (Homo sapiens) (UniProt Q15596); experiment: SRC2 coactivator transcriptional activity inhibitors, confirmation, cell-based, luminescence, HEK293, triplicate (AID 652008;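 active = mean inhibition above 46.5%, the solvent-only control mean plus 3 SD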;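 note: 0% = DMSO-treated cells and 100% = Gossypol at 36 µM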); settings: HEK293 GAL4-SRC2 luciferase reporter, at 8.9 µM, active compounds read high
# Chain of Nuclear receptor coactivator 2 (Homo sapiens) (Q15596 whole entry, looked up, the tested form may be a part): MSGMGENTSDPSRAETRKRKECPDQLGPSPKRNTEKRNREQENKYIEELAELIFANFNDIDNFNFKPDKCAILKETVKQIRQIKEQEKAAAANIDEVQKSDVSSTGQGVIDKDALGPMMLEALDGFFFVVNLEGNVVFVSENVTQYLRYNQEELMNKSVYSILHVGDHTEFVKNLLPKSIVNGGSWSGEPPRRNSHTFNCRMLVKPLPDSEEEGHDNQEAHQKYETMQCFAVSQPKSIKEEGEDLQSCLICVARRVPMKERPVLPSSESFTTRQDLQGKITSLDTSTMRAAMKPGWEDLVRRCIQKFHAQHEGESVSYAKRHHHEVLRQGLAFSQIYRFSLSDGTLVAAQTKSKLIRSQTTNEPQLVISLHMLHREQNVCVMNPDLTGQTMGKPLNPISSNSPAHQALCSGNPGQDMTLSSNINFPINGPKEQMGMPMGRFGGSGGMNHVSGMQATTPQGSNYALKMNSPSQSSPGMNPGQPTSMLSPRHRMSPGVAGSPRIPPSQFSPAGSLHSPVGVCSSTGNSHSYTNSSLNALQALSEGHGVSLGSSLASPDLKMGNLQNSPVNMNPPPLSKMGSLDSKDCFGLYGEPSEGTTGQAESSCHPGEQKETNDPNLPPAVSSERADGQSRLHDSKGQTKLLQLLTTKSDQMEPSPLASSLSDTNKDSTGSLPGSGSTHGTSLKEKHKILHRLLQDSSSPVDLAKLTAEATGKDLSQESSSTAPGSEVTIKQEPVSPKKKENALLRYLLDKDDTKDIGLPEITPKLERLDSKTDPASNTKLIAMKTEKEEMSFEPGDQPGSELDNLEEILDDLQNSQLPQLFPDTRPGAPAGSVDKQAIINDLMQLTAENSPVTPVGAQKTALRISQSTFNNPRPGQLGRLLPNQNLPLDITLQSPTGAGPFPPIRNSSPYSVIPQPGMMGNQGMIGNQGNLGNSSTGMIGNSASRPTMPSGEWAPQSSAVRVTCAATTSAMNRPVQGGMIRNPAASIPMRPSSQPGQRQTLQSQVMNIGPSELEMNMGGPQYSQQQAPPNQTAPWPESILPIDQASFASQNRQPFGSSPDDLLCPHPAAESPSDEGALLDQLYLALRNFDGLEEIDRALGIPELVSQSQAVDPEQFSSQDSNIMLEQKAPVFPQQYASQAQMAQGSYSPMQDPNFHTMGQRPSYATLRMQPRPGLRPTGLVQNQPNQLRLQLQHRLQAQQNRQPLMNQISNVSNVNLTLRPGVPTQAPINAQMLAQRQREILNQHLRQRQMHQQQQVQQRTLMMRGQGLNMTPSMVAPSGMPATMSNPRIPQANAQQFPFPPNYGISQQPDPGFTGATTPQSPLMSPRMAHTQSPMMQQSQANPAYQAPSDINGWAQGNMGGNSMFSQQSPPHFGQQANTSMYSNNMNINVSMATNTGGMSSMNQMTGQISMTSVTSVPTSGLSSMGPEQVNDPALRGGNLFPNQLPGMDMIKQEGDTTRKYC
# [17] = compounds interfering with TAMRA-BSA probe, counter-screen for TCR-CD3 interaction inhibitor project, biochemical, fluorescence, TAMRA-labeled BSA (AID 652035; in the data active = inhibition above about 23%;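 note: 0% = buffer low control and 100% = reference high control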); settings: TAMRA-labeled BSA probe fluorescence counterscreen; at 9.4 µM; active compounds read high
# [18] = system: T-cell receptor (TCR)-CD3 interaction, human; experiment: TCR-CD3 interaction inhibitors, retest, confirmation, biochemical, fluorescence, TAMRA-labeled TCR probe (AID 652036; in the data active = inhibition above about 19%); settings: TAMRA-labeled TCR probe fluorescence binding assay; at 9.4 µM; active compounds read high
smiles,measurement,setting,value
COc1ccc(NC(=O)ON=C2c3ccccc3-c3ccccc32)cc1,inhibition,[1],29% (active)
COc1ccc(C2=Nn3c(nnc3-c3ccccc3OC)SC2)cc1OC1CCCC1,inhibition,[1],35.2% (active)
CSC(=S)N/N=C/c1c[nH]c2ccccc12,inhibition,[2],24.2% (active)
same,inhibition,[3],11.8% (active)
same,inhibition,[4],29.5% (active)
same,inhibition,[5],33.3%
COc1ccc(C(=O)c2oc3ccc(Br)cc3c2NC(C)=O)cc1,inhibition,[2],-2.85%
same,inhibition,[3],-1.5%
same,inhibition,[4],-3.05%
CC1CCCN(C(=O)c2ccc3c(c2)C(=O)N(CCC2=CCCCC2)C3=O)C1 (centres undefined),inhibition,[2],-4.68%
same,inhibition,[3],-0.96%
same,inhibition,[4],-2.15%
ON=C1/C(=N\O)CC2(C/C1=N/O)OCCO2,inhibition,[1],27.1% (active)
same,inhibition,[6],1.75%
same,inhibition,[7],4.59%
same,inhibition,[8],-10.8%
O=C1CCC(=O)N(O)CCCCCNC(=O)CCC(=O)N(O)CCCCCNC(=O)CCC(=O)N(O)CCCCCN1,inhibition,[2],31% (active)
same,inhibition,[3],24.5% (active)
same,inhibition,[4],17.4%
same,inhibition,[6],19.5% (active)
same,inhibition,[7],25% (active)
same,inhibition,[8],29.4% (active)
O=C1c2ccccc2NC(c2ccc(-c3cccc(Cl)c3)o2)N1O (centres undefined),inhibition,[2],17.5% (active)
same,inhibition,[3],18.4% (active)
same,inhibition,[4],13.2%
same,inhibition,[6],13.7% (active)
same,inhibition,[7],16.7%
same,inhibition,[8],18.9%
Cc1cccc(NC(=O)Cn2cc(C(=O)c3ccco3)c3ccccc32)c1,inhibition,[2],14.9% (active)
same,inhibition,[3],10.9% (active)
same,inhibition,[4],11.8%
same,inhibition,[6],6.82%
same,inhibition,[7],11.3%
same,inhibition,[8],7.23%
COc1cccc(Cn2cc(/C=N/NC(=O)c3cc(O)cc(O)c3)c3ccccc32)c1,inhibition,[1],17.6%
Cc1cc(-c2csc(N)n2)c(C)n1Cc1ccccc1,inhibition,[5],30.6%
CC[C@@H]1Cc2cc(O)ccc2C2=C1c1ccc(O)cc1C[C@H]2CC,inhibition,[5],47% (active)
same,inhibition,[9],31% (active)
Brc1ccccc1C1Nc2cccc3cccc(c23)N1,inhibition,[5],2.05%
same,inhibition,[9],42.5% (active)
COc1ccccc1C1=Nc2cccc3cccc(c23)N1,inhibition,[5],67.4% (active)
same,inhibition,[9],60.5% (active)
O=C(N/N=C/c1ccc(O)c(O)c1)C1c2ccccc2Oc2ccccc21,inhibition,[5],76.6% (active)
Cc1cccc(NC(=O)c2nc(S(=O)(=O)Cc3ccccc3)ncc2Cl)c1,inhibition,[10],46.4% (active)
same,inhibition,[11],43.2%
same,inhibition,[12],97% (active)
same,inhibition,[13],78.4% (active)
same,inhibition,[14],43.9% (active)
same,inhibition,[15],38.7% (active)
same,inhibition,[16],44.1%
CC(=N\NC(=O)c1cc(Br)ccc1O)/C(=N/O)C(=O)Nc1ccccc1,inhibition,[5],55.9% (active)
same,inhibition,[17],-21.4%
same,inhibition,[18],16.5%
COc1ccc(OC)c(N=Cc2c(O)[nH]c3ccccc23)c1,inhibition,[10],-1.61%
same,inhibition,[11],1.7%
same,inhibition,[12],19.8% (active)
same,inhibition,[13],61.8% (active)
same,inhibition,[14],59.3% (active)
O=C1C(Cl)=C(Oc2ccccc2)C(=O)c2ccccc21,inhibition,[10],79% (active)
same,inhibition,[11],17.5%
same,inhibition,[12],96.2% (active)
COc1ccc(-c2cc(C(F)(F)F)nc(S(C)(=O)=O)n2)cc1OC,inhibition,[10],28.8% (active)
same,inhibition,[11],5.84%
same,inhibition,[12],85.2% (active)
same,inhibition,[13],42.1% (active)
same,inhibition,[14],14.4% (active)
O=[N+]([O-])c1c(NCCO)cc(Sc2nc3ccccc3s2)c2nonc12,inhibition,[10],71.1% (active)
same,inhibition,[11],17.3%
same,inhibition,[12],98.7% (active)
Cc1cccc(CS(=O)(=O)c2ncc(Cl)c(C(=O)Nc3ccc(F)cc3)n2)c1,inhibition,[10],38.1% (active)
same,inhibition,[11],20.7%
same,inhibition,[12],99.1% (active)
same,inhibition,[13],82.9% (active)
same,inhibition,[14],31.5% (active)
same,inhibition,[15],69.8% (active)
same,inhibition,[16],80.6% (active)
CC1(C)CC(=O)C(C2c3ccccc3S(=O)(=O)c3ccccc32)C(=O)C1,inhibition,[10],-5.15%
same,inhibition,[11],-0.53%
same,inhibition,[12],2.02%
CCOC(=O)C1Nc2ccc(C(F)(F)F)cc2C2C=CCC12 (centres undefined),inhibition,[5],30.3%
same,inhibition,[9],24.3%
Cc1cc2oc3ccc(NCCC4CCCN4C)cc3c(=O)c2cc1C (centres undefined),inhibition,[10],19.1%
same,inhibition,[11],16.7%
same,inhibition,[12],31% (active)
same,inhibition,[13],42.8% (active)
same,inhibition,[14],38.5% (active)
O=[N+]([O-])c1ccc(N/N=C/c2ccccc2)cc1,inhibition,[10],13.7%
same,inhibition,[11],10.7%
same,inhibition,[12],3.89%
same,inhibition,[13],17.7%
same,inhibition,[14],20% (active)
C[N+](C)(C)CCNC(=O)c1cc[n+](Cc2ccccc2)c(/C=N/O)c1,inhibition,[10],7.66%
same,inhibition,[11],6.76%
same,inhibition,[12],-0.18%
